The target in the experiment is T1, SALL4 ZFC4 WT (HT-SELEX) (Mus musculus, UniProt Q8BX22 870-940).
T1 sequence: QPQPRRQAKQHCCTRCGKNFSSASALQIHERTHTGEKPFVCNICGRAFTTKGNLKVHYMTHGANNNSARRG
As to the kind of experiment: HT-SELEX; high values mean tight binding. To be noted: protein: recombinant; vector His6-GST; dsDNA, one strand shown. The essentials:
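Purified recombinant mouse SALL4 zinc finger cluster 4 (residues 870–940, 1 µg) was incubated with library DNA (1.5 µg first cycle, 200 ng later) in 100 µl buffer (10 mM Tris–HCl pH 7.5, 50 mM NaCl, poly(dI-dC), DTT) for 10 min at room temperature. Ni2+ bead-captured complexes were washed, PCR-amplified and reselected for up to 6 cycles, in triplicate, then MiSeq-sequenced and scanned for 6-mers. Binding signal is each canonical k-mer's read fraction as fold change versus the initial random library.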
AATGGT: the binding signal was 1.28 ± 0.0798 fold-change vs cycle 0. As to CAATCA, the binding signal was 1.31 ± 0.0592 fold-change vs cycle 0.

Turning to GCACAA, the binding signal is 0.447 ± 0.00967 fold-change vs cycle 0. Regarding ACCACA, the binding signal is 0.701 ± 0.0312 fold-change vs cycle 0. In the case of TAATCA, the binding signal was found to be 2.37 ± 0.116 fold-change vs cycle 0.

As to AGAACT, the binding signal came out at 1.36 ± 0.0489 fold-change vs cycle 0. With GGAGGA, the binding signal was determined as 0.577 ± 0.0578 fold-change vs cycle 0.

As to AGCTCA, the binding signal worked out at 0.694 ± 0.0391 fold-change vs cycle 0. As for GAAGCC, the figure is 0.311 ± 0.0191 fold-change vs cycle 0. Regarding AAAGCA, the binding signal was 1.06 ± 0.0392 fold-change vs cycle 0.

With CAGAAA, the binding signal stood at 1.12 ± 0.0595 fold-change vs cycle 0. Turning to GCTAAA, the binding signal came out at 0.898 ± 0.0417 fold-change vs cycle 0. The value for CACACA was 0.666 ± 0.03 fold-change vs cycle 0; that for AAGGAA was 1.46 ± 0.0939 fold-change vs cycle 0; that for GTTCGA was 0.639 ± 0.0126 fold-change vs cycle 0.

On to AATGGC, for which the binding signal was found to be 0.467 ± 0.0217 fold-change vs cycle 0. As for ACAGAG, the figure is 0.763 ± 0.0507 fold-change vs cycle 0; as for TGCTAA, 1.16 ± 0.0453 fold-change vs cycle 0; as for ACATTG, 1.17 ± 0.0218 fold-change vs cycle 0. The value for AACAGG was 0.801 ± 0.0521 fold-change vs cycle 0; that for CAGCAA was 0.551 ± 0.0466 fold-change vs cycle 0. Take CATATA: the binding signal came out at 2.3 ± 0.215 fold-change vs cycle 0. ATAGTA: the binding signal came to 2.1 ± 0.131 fold-change vs cycle 0. As to CTCTAA, the binding signal came out at 1.25 ± 0.0589 fold-change vs cycle 0.

Turning to AGATTG, the binding signal came out at 1.29 ± 0.0269 fold-change vs cycle 0. As for CCTTGA, the figure is 0.879 ± 0.0172 fold-change vs cycle 0. As to CCACAC, the binding signal was 0.35 ± 0.0241 fold-change vs cycle 0. As for GTATGA, the figure is 1.51 ± 0.0577 fold-change vs cycle 0; as for GTCGTA, 0.571 ± 0.0216 fold-change vs cycle 0. Turning to TAACCA, the binding signal was 1.42 ± 0.042 fold-change vs cycle 0. Take CAGATC: the binding signal is 0.723 ± 0.0477 fold-change vs cycle 0.

As to AGCTGG, the binding signal was found to be 0.346 ± 0.0084 fold-change vs cycle 0. The value for GTCTGA was 0.754 ± 0.0534 fold-change vs cycle 0; that for AGCATC was 0.703 ± 0.0384 fold-change vs cycle 0; that for CGTTAC was 0.817 ± 0.0239 fold-change vs cycle 0. As to TCTCAA, the binding signal was 1.28 ± 0.029 fold-change vs cycle 0.

Regarding ACATCC, the binding signal worked out at 0.877 ± 0.0368 fold-change vs cycle 0. The value for AGGAGG was 0.615 ± 0.0373 fold-change vs cycle 0. As for AGACAT, the binding signal is 1.29 ± 0.0778 fold-change vs cycle 0. For the sequence ACTTAA, the binding signal was found to be 1.95 ± 0.0715 fold-change vs cycle 0.

The record behind these values is article PMC9838217, “Structure of SALL4 zinc finger domain reveals link between AT-rich DNA binding and Okihiro syndrome”.
